Mtb FBA inh = Mtb FBA enzyme inhibitors, primary screen, biochemical, fluorescence, strain H37Rv | actives 2.3% (n = 360,000) | inhibition, % at 1 µM | purified M. tuberculosis FBA, fluorescence read-out | Fructose-bisphosphate aldolase (Mycobacterium tuberculosis (strain ATCC 25618 / H37Rv)), … | AID 588726, 2011;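 also: 0% = vehicle and 100% = reference inhibitor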
Target sequence (P9WQA3 whole entry, looked up): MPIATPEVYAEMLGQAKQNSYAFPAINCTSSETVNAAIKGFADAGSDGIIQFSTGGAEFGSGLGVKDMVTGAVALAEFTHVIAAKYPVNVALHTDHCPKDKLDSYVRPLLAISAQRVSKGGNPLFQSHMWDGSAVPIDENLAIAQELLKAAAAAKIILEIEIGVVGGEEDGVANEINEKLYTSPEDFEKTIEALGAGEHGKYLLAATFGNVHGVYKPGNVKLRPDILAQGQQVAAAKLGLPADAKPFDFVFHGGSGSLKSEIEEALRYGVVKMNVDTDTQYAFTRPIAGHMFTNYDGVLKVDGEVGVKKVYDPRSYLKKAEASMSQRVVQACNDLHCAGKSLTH
Mtb bLac sens = beta-lactam sensitization of Mtb H37Rv, H37Rv; M. tuberculosis H37Rv growth with meropenem, percent inhibition; inhibition, % at 25 µM; actives 0.27% (n = 330,000); AID 434955, 2010; call rule not given here;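 also: growth measured after seven days incubation then overnight dye step; 0% = bacteria only wells and 100% = bacteria with antibiotic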
Mtb UGM inh = M. tuberculosis UGM enzyme inhibitors, primary screen, biochemical, fluorescence polarization, single point; purified UGM, fluorescence polarization probe displacement; inhibition, % at 10 µM; UDP-galactopyranose mutase (Mycobacterium tuberculosis (strain ATCC 25618 / H37Rv)), …; actives 0.06% (n = 320,000); in the data active = inhibition above about 10%, passing the limit was not always enough
GDH-TPI counter-1 = GDH-TPI coupling enzyme inhibitors, primary screen, artefact control for M. tuberculosis FBA inhibitor project, biochemical, absorbance, full deck; GDH-TPI coupled enzyme counterscreen, NADH absorbance; inhibition, % at 4.8 µM; actives 1.2% (n = 360,000); AID 588335, 2011; in the data active = inhibition above about 30%;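 also: 0% = DMSO wells and 100% = wells lacking the enzyme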
Rv3671c protease = Rv3671c serine protease inhibitors, primary screen, biochemical, fluorescence polarization, M. tuberculosis H37Rv; actives 0.048% (n = 320,000); P9WHR9; inhibition, % at 5.96 µM; in the data active = inhibition above about 38%;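 also: extracellular domain of Rv3671c used as enzyme; 0% = enzyme with DMSO and 100% = no enzyme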
Target sequence (P9WHR9 whole entry, looked up, the tested form may be a part): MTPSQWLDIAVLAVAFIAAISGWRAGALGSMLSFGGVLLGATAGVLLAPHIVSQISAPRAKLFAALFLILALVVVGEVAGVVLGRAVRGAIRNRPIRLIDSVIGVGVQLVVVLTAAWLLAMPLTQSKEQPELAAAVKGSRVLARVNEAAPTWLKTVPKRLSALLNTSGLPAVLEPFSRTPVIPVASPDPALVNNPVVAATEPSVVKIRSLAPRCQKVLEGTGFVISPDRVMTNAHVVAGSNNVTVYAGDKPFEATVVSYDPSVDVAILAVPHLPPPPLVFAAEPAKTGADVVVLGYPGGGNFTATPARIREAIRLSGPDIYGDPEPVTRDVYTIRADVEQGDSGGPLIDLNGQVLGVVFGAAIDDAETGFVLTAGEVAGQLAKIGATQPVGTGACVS
RecA intein inh = Mtb RecA intein splicing inhibitors, primary screen, biochemical, fluorescence, HTS; Protein RecA (Mycobacterium tuberculosis (strain ATCC 25618 / H37Rv)), P9WHJ3; cell-free RecA intein splicing; inhibition, % (concentration not given with the values); actives 0.75% (n = 290,000); AID 2221, 2009; in the data active = inhibition above about 30%;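 also: 0% = vehicle wells and 100% = reference inhibitor control wells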
Mtb FBA inh conf = M. tuberculosis aldolase blockers, biochemical, fluorescence, strain H37Rv, confirmation. shares compounds with Mtb FBA inh. purified M. tuberculosis FBA, fluorescence read-out. inhibition, % at 1 µM. actives 78% (n = 5,600). AID 651616, 2012;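 also: 0% = vehicle wells and 100% = reference inhibitor wells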
GDH-TPI counter-2 = GDH-TPI coupling enzyme inhibitors, artefact control for M. tuberculosis FBA inhibitor project, biochemical, fluorescence, high throughput | actives 81% (n = 5,600) | inhibition, % at 1 µM | GDH-TPI coupled enzyme counterscreen | shares compounds with Mtb FBA inh | AID 652141, 2013; in the data active = inhibition above about 10%
The depositor's hits bear a star; nt = no result given; + = active, no number. Compounds with a hit are over-represented: about 4% of the library has one in this group of screens. Rule as the data show it, unless noted: active = inhibition above about 27%; inactive = the rest.

SMILES | Mtb FBA inh | Mtb bLac sens | Mtb UGM inh | GDH-TPI counter-1 | Rv3671c protease | RecA intein inh | Mtb FBA inh conf | GDH-TPI counter-2
Cc1c(C)c2ccc(OCC(=O)N3CCC(C(=O)O)CC3)cc2oc1=O | 102.6* | -3.0 | -1.6 | 7.8 | -10.9 | 0.7 | -5.5 | -4.6
CCOC(=O)c1oc2nc3c(cc2c1N)COC(C)(C)C3 | 45.5* | 6.6 | -1.6 | 11.8 | -1.8 | -1.8 | 11.9 | 16.6*
COc1cccc(C(=O)NNC(=O)Cc2ccc(Cl)cc2)c1 | 0.5 | -8.3 | -0.3 | 4.2 | -1.5 | 0.0 | nt | nt
COc1ccc(CNC(=O)CC23CC4CC(CC(C4)C2)C3)cc1 | 5.8 | -1.3 | -0.1 | 0.0 | -13.0 | 1.6 | nt | nt
Cc1c(-c2ccnc3cc(C(=O)O)nn23)cnn1C | 79.1* | -7.3 | -4.2 | 12.5 | 0.9 | -13.4 | 22.4 | 16.8*
CCCCc1cc(=O)oc2cc(C)cc(OCC(=O)N3CCC(C(N)=O)CC3)c12 | 18.4 | -6.7 | 2.6 | 10.8 | 1.3 | 0.2 | nt | nt
CN(C)c1ccc(C(=S)N2CCCC2)cc1Br | -0.7 | -2.0 | -1.3 | -3.0 | 5.4 | 0.0 | nt | nt
Cn1c(=O)c2cc(NC(=O)NCc3ccccc3)ccc2n1C/C=C/c1ccccc1 | 77.2* | nt | nt | 7.1 | nt | nt | 98.7* | 60.3*
COc1cc2nc(N3CCN(C(=O)C4COc5ccccc5O4)CC3)nc(N)c2cc1OC (configuration not stated) | 85.3* | 11.9 | -2.0 | 17.9 | 3.8 | 3.1 | 148.2* | 109.9*
Cc1cc(F)ccc1C(O)c1ncc(-c2cccc3ccccc23)[nH]1 (configuration not stated) | 31.1* | nt | nt | 12.6 | nt | nt | -3.5 | -5.1
CC(=O)Nc1cccc(-c2cn3ccccc3n2)c1 | 43.0* | 0.6 | 0.5 | 7.6 | -5.8 | -0.6 | 39.9* | 41.3*
COc1cccc(C(C(=O)NC2CCCCC2)N(C(=O)c2csnn2)C2CC2)c1 (configuration not stated) | 0.9 | 4.7 | 1.0 | 3.1 | -4.3 | -3.3 | nt | nt
c1ccc(-c2nc3ccccc3o2)nc1 | 29.1* | -6.3 | -1.0 | -4.8 | 5.5 | -0.3 | 6.9 | 1.2
COC(=O)C1=C(C)NC2=C(C(=O)CCC2)C1c1cccc(C)n1 (configuration not stated) | 27.7* | -16.4 | 0.3 | 3.5 | -3.2 | nt | 147.0* | 121.1*
Cn1c2ccccc2c2c(C(=O)NCCCN3CCCC3=O)cn(C3CCCCC3)c(=O)c21 | 35.5* | 3.5 | -2.3 | 12.0 | 6.9 | -3.3 | 98.0* | 85.0*
CCOc1ccc(C(=O)NCc2ccc3c(c2)OCO3)cc1OCC | 1.1 | 5.3 | -1.1 | 11.1 | -0.6 | nt | nt | nt
O=c1oc2ccccc2n1Cc1cccc(F)c1 | 0.5 | -10.3 | -0.1 | -0.7 | -2.6 | 1.2 | nt | nt
CCc1nc2ccc(C(=O)NCCCN3CCCC3=O)cn2c1N(C)C(=O)C1CCCCC1 | 7.4 | nt | nt | 0.0 | nt | nt | nt | nt
CCN(CC)C(=O)COc1ccc2c3c(c(=O)oc2c1)CCCC3 | 50.4* | 2.1 | 0.3 | 10.4 | -5.2 | -55.9 | 40.0* | 40.9*
Cc1ccc(NC(=O)c2ccc([N+](=O)[O-])s2)cc1S(=O)(=O)N1CCOCC1 | -0.7 | 11.3 | 3.4 | 3.8 | 6.7 | nt | nt | nt
C=CCNc1ncnc2c1[nH]c1ccc(C)cc12 | 42.4* | 15.2 | -3.1 | 13.0 | 11.8 | 1.5 | 65.9* | 51.6*
CC(=O)Cc1nsc(NC(=O)c2ccc(COc3ccccc3Cl)o2)n1 | -1.4 | -3.9 | 0.1 | 4.0 | -28.9 | 0.5 | nt | nt
CCOC(=O)c1cn(C2CC2)c2c(F)c(NCCCN(C)C)c(F)cc2c1=O | 69.6* | -8.6 | 2.4 | 17.6 | 4.9 | 1.7 | 134.0* | 78.8*
COc1ccc(CNc2nc(C)cc(C)c2C#N)cc1 | 29.0* | 4.0 | -0.7 | 18.8 | -3.8 | nt | 40.4* | 26.2*
Nc1c(C(=O)Nc2ccccc2)sc2nc(-c3cccnc3)ccc12 | nt | 85.8 | 0.4 | nt | 1.2 | -1.9 | nt | nt
SMILES | Mtb FBA inh | Mtb bLac sens | Mtb UGM inh | GDH-TPI counter-1 | Rv3671c protease | RecA intein inh | Mtb FBA inh conf | GDH-TPI counter-2
NS(=O)(=O)c1ccc(CNC(=O)c2ccncc2)cc1 | 2.3 | 6.2 | -0.1 | -4.6 | -6.2 | -4.2 | nt | nt
CN(C(=O)c1ccc(NC(=O)Cc2ccc(NC(=O)C3CCCN(C(=O)CCc4ccccc4)C3)cc2)cc1)C1CC1 (configuration not stated) | 0.2 | 5.8 | 1.0 | 7.2 | 8.7 | nt | nt | nt
COc1ccc(C(=O)NCCNc2nc3ccc(C)cc3cc2C#N)cc1 | 46.6* | 12.9 | 0.0 | 8.1 | -7.0 | -26.4 | 54.7* | 42.0*
COC(=O)Cn1c(C(O)c2ccccc2)nc2ccccc21 (configuration not stated) | 0.9 | -10.2 | 4.1 | 8.5 | 2.4 | 1.2 | nt | nt
O=C1c2ccccc2NC(c2ccc(F)cc2)N1Cc1ccco1 (configuration not stated) | 49.5* | -3.9 | -0.2 | 16.4 | 3.6 | 1.5 | 85.3* | 61.0*
O=C(Nc1cccc2ccccc12)N1Cc2ccccc2-n2nncc2C1 | 29.8* | nt | nt | 7.2 | nt | nt | 132.5* | 90.7*
CCc1nnc(NC(=O)CCC(=O)NCCc2ccccc2)s1 | 2.7 | -1.5 | -2.2 | 8.9 | 1.1 | -2.4 | nt | nt
c1ccc2c(c1)ncn2-c1ccc(-c2ccnc3ncnn23)cc1 | -1.7 | -2.2 | nt | 6.8 | 3.8 | -0.5 | nt | nt
CN(C(=O)COc1ccc(-c2nnco2)cc1)C1CCS(=O)(=O)C1 (configuration not stated) | 2.4 | -12.4 | 1.6 | 3.9 | -2.2 | -0.6 | nt | nt
CC(=O)Nc1ccc(C2=NN(c3ccccc3)C(c3ccccc3)C2)cc1 (configuration not stated) | 105.2* | 5.6 | 2.7 | 6.4 | 12.4 | -5.5 | 41.6* | 33.3*
COc1cccc(C(=O)Nc2ccc(-c3nc4ccccc4o3)c(O)c2)c1 | 43.2* | 99.7 | 0.2 | 33.1* | -43.3 | 0.9 | 46.2* | 33.0*
O=C(Cn1cc(COc2c(F)c(F)cc(F)c2F)nn1)c1ccc(O)cc1 | -0.9 | nt | nt | 9.9 | nt | nt | nt | nt
COC(=O)c1ccc(-c2ccc(CNCC(O)c3ccccc3)o2)cc1 (configuration not stated) | 36.1* | 8.9 | 1.4 | 13.6 | 8.2 | 5.9 | 125.6* | 105.6*
COc1ccc(-c2nc(C#N)c(N3CC(C)OC(C)C3)o2)cc1OC (configuration not stated) | 61.5* | 0.2 | 0.8 | 5.7 | 1.4 | 1.0 | 97.9* | 85.2*
C/C(=N\NC(=O)c1nnn(-c2nonc2N)c1C(C)C)c1ccc2ccccc2c1 | 0.0 | 5.9 | -2.9 | 11.2 | -5.9 | 13.8 | nt | nt

Compound activity: PubChem BioAssay, several laboratories
